The results in this text go back to PubChem BioAssay.

The structures appear in SMILES notation. Active and inactive are the calls of the source.

The test system of assay [1] is Plasmodium falciparum Sir2 (PF13_0152, Sir2A). Nature of the assay: Plasmodium falciparum Sir2A binding compounds – biochemical, small-molecule microarray, 635 nm fluorescence, primary screen (AID 1098).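 Further: score merges spot fluorescence intensity with its signal-to-noise ratio.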 The conditions noted are these: fluorescence 635 nm, higher = more signal.
Assay [2] can be described thus: probe aDKK1 binding to arrayed compounds – biochemical, biotinylated probe, 635/667 nm fluorescence, primary screen (AID 1099).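 Further: score merges 667nm spot fluorescence with signal to noise across triplicate slides.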 The conditions noted are these: small-molecule microarray, higher = more signal.
Assay [3] can be described thus: probe aCHRDL2 binding to arrayed compounds – biochemical, biotinylated probe, 635/667 nm fluorescence, primary screen (AID 1100). Particulars: small-molecule microarray, higher = more signal.
Assay [4] is described as follows: change in splice reporter luminescence, either direction, cell-based, HEK293, spliceosome inhibition project, primary screen (AID 1101).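 Further: HEK293 cells carrying a splicing-competent luciferase reporter gene; test concentration not given here.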 Particulars: HEK293 splicing luciferase reporter, 24 h, higher = more signal, called active from +8 up or from −8 down.
Assay [5] has as its target Fibroblast growth factor 10 (Homo sapiens) (UniProt O15520). In words: compounds binding fibroblast growth factor 10 – biochemical, small-molecule microarray, 635 nm fluorescence, primary screen (AID 1102). Particulars: FGF10 binding, fluorescence 635 nm, higher = more signal.
In assay [6] the test system is glycogen synthase kinase-3 (GSK3A per assay name; protocol says GSK3B). In words: compounds binding glycogen synthase kinase-3 – biochemical, small-molecule microarray, 635 nm fluorescence, GSK3A, primary screen (AID 1103). Further: the record names both GSK3A and GSK3B. The conditions noted are these: fluorescence 635 nm, higher = more signal.
In assay [7] the target is Epidermal growth factor receptor (Homo sapiens) (UniProt P00533). Nature of the assay: compounds binding epidermal growth factor receptor – biochemical, small-molecule microarray, 635 nm fluorescence, primary screen (AID 1104).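 Further: score merges 667 nm emission intensity with spot signal to noise over triplicate slides.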 The conditions noted are these: EGFR binding, higher = more signal.
In assay [8] the target is Follistatin-related protein 3 (Homo sapiens) (UniProt O95633). In words: compounds binding follistatin-related protein 3 – biochemical, small-molecule microarray, 635 nm fluorescence, primary screen (AID 1105).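 Further: score merges emission near 667 nm and signal to noise per printed spot across three slides.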 Particulars: FSTL3 binding, higher = more signal.
Assay [9] has as its target Dickkopf-related protein 1 (Homo sapiens) (UniProt O94907). In words: small molecules binding DKK1 protein – biochemical, small-molecule microarray, 635 nm fluorescence scan, primary screen (AID 1106).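 Further: score merges emission near 667 nm with signal to noise over three replicate slides.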 The conditions noted are these: higher = more signal.
In assay [10] the test system is Inhibin beta A chain (activin A). In words: small molecules binding activin A – biochemical, small-molecule microarray, 635 nm fluorescence scan, primary screen (AID 1107).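 Further: mouse activin A protein probed at 4.33 µg/mL on printed slides; score merges bound-protein fluorescence near 667 nm with spot signal-to-noise.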 Particulars: INHBA, higher = more signal.
Assay [11] has as its system Human papillomavirus type 1a protein E7 (residues 44-93). Nature of the assay: small molecules binding HPV E7 44-93 – biochemical, small-molecule microarray, residues 44-93, 635 nm fluorescence, primary screen (AID 1108).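 Further: E7 fragment applied at 1 µg/mL in TBST for 1 h at 4 C; score combines spot fluorescence with its signal to noise ratio.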 Particulars: fluorescence 635 nm, higher = more signal.
A short description of assay [12]: hepatitis C replication reporter changes, two-sided – Huh7 cells, luciferase reporter, HCV replication inhibitor project, primary screen (AID 1109).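 Further: huh7 hepatoma cells harbouring a luciferase neomycin HCV replicon reporter; luciferase luminescence as measure of HCV replicon replication; test concentration not given here.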 Particulars: Huh7 HCV replicon luciferase reporter, 48 h; higher = more signal.
Assay [13] addresses Left-right determination factor 2 (Homo sapiens) (UniProt O00292). In words: small molecules binding LEFTY2 protein – biochemical, small-molecule microarray, 635 nm fluorescence scan, primary screen (AID 1110). Particulars: higher = more signal.
The target in assay [14] is Calmodulin-1 (Homo sapiens) (UniProt P0DP23). In words: small molecules binding calmodulin-1 with EGTA – biochemical, small-molecule microarray, Cy5-labelled CALM1, profiling panel (AID 1111).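 Further: labelled calmodulin applied in Tris saline Tween buffer holding calcium plus EGTA and DTT.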 The conditions noted are these: Cy5-CALM1 binding fluorescence, higher = more signal.
The target is the same in assay [15]. Nature of the assay: small molecules binding Ca-loaded calmodulin-1 – biochemical, small-molecule microarray, Cy5-labelled CALM1, plus calcium, artefact control for SMM control-protein annotation, profiling panel (AID 1112).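 Further: score merges spot fluorescence with signal to noise from triplicate slides.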 Particulars: Cy5-CALM1 binding fluorescence, higher = more signal.
Assay [16] is described as follows: probe aWnt5a binding to arrayed compounds – biochemical, biotinylated probe, 635/667 nm fluorescence, primary screen (AID 1113).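 Further: score merges 667 nm fluorescence intensity with signal-to-noise per printed feature.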 The conditions noted are these: small-molecule microarray, higher = more signal.
Assay [17] is described as follows: probe aShh binding to arrayed compounds – biochemical, biotinylated probe, 635/667 nm fluorescence, primary screen (AID 1114).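 Further: probe is biotin-labelled aShh protein from a stem cell growth factor screen; measures binding of labelled protein to compounds printed on the slide; score merges feature fluorescence at 667 nm with signal-to-noise.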 Particulars: small-molecule microarray, higher = more signal.
A short description of assay [18]: probe aNog binding to arrayed compounds – biochemical, biotinylated probe, 635/667 nm fluorescence, primary screen (AID 1115).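 Further: probe is biotinylated aNog protein used at 0.15 µg/mL for 1 h at 4 C; z-score combines 667 nm fluorescence of each spot with its signal to noise.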 Particulars: small-molecule microarray, higher = more signal.
For assay [19], the target named is Torsin-1A-interacting protein 1 (Homo sapiens) (UniProt Q5JTV8). In words: compound microarray binding of lysate hLAP1 – cell lysate, small-molecule microarray, COS7 lysate, 635/667 nm fluorescence, primary screen (AID 1116). Particulars: 635 nm fluorescence, higher = more signal.
Assay [20] addresses Alpha-bungarotoxin (Bungarus multicinctus) (UniProt P60615). In words: compounds binding labelled alpha-BTX control protein – biochemical, small-molecule microarray, Alexa647 label, 635/667 nm fluorescence, artefact control for SMM control protein annotation, profiling panel (AID 1117). Particulars: alpha-BTX-A647 binding fluorescence, higher = more signal.

Sequence of Torsin-1A-interacting protein 1 (Homo sapiens) (Q5JTV8 whole entry, looked up): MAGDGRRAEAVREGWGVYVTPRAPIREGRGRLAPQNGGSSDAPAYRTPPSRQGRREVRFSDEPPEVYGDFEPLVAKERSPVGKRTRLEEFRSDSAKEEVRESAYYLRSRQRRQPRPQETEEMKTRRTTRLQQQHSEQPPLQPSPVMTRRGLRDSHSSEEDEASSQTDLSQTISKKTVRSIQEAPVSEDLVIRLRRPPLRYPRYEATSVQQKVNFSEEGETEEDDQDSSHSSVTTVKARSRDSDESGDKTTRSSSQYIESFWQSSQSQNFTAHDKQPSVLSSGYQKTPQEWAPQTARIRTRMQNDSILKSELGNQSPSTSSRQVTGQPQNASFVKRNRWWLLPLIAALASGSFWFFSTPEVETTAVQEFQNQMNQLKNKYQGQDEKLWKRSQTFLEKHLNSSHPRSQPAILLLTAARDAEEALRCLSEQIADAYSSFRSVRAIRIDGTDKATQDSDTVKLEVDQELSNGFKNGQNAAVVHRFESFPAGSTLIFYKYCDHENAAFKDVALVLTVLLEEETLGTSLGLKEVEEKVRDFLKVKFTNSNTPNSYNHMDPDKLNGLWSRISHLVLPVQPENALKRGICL
Sequence of Follistatin-related protein 3 (Homo sapiens) (O95633 whole entry, looked up): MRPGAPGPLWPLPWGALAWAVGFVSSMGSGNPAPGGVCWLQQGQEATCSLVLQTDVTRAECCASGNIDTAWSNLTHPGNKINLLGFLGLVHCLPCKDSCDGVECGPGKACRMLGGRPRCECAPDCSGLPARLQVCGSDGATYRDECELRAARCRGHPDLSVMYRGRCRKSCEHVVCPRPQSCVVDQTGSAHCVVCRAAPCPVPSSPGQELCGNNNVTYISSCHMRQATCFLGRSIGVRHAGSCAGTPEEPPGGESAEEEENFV
Sequence of Fibroblast growth factor 10 (Homo sapiens) (O15520 whole entry, looked up): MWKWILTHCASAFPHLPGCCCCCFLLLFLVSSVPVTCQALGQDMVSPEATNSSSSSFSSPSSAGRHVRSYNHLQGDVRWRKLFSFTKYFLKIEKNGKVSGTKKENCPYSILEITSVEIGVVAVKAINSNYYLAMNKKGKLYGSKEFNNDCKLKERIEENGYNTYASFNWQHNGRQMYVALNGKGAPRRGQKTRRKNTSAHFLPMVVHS
Sequence of Left-right determination factor 2 (Homo sapiens) (O00292 whole entry, looked up): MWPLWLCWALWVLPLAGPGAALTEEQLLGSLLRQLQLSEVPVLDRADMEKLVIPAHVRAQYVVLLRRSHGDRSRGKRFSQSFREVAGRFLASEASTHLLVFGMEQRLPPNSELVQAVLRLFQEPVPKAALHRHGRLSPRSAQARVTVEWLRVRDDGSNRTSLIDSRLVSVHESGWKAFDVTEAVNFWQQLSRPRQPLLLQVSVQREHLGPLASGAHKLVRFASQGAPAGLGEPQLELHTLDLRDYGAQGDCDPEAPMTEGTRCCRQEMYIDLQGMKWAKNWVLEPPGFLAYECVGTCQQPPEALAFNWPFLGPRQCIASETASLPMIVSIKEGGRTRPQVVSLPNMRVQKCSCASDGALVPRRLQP
Sequence of Alpha-bungarotoxin (Bungarus multicinctus) (P60615 whole entry, looked up): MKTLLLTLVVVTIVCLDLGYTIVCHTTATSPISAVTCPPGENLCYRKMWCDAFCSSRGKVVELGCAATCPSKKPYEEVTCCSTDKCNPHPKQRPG
Sequence of Dickkopf-related protein 1 (Homo sapiens) (O94907 whole entry, looked up): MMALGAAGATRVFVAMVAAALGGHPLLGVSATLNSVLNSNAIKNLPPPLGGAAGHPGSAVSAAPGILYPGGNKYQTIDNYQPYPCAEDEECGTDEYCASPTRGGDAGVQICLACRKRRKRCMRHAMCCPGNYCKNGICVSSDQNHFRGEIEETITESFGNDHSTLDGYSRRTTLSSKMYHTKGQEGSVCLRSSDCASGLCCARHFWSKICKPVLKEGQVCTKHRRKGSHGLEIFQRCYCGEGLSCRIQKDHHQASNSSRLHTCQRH
Sequence of Epidermal growth factor receptor (Homo sapiens) (P00533 whole entry, looked up): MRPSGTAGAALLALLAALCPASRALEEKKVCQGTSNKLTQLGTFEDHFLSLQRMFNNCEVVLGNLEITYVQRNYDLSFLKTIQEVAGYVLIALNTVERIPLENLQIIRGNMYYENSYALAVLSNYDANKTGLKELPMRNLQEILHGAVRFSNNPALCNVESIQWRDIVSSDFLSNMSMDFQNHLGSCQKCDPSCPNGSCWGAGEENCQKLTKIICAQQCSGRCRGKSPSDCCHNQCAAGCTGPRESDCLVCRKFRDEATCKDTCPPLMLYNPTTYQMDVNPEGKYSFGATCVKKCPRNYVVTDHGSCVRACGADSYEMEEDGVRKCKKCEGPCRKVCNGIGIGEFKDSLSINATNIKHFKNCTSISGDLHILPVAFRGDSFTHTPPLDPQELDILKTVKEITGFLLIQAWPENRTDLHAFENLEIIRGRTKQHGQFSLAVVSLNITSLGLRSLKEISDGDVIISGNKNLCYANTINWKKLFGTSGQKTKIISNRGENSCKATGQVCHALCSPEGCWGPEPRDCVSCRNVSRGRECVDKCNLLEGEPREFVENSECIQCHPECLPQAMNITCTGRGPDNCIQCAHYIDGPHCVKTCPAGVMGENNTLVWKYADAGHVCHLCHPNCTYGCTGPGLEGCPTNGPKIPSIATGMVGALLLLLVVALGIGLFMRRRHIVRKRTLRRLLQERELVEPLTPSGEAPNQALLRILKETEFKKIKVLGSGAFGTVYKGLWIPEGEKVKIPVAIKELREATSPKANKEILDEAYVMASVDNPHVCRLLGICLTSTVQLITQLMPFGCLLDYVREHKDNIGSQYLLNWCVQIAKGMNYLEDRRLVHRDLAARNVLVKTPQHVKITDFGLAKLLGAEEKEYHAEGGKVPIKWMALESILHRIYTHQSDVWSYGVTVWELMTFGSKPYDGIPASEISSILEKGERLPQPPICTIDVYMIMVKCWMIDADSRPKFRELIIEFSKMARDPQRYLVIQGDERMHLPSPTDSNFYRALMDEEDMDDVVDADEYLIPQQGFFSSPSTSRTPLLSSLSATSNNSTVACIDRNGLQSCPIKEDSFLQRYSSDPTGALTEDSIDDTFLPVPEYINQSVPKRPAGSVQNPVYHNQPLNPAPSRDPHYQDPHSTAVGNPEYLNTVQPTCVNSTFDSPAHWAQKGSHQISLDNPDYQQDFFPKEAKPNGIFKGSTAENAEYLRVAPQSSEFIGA

For the compound `CCOC(=O)C[C@H]1[C@H](OC(=O)c2cc3ccccc3oc2=O)[C@@H](NC(=O)c2ccccc2)c2cc(OCCCO)ccc2N1C(=O)c1ccc2ccccc2n1`, the composite z-score was 0.485 in assay [1]; -0.128 in assay [2]; -0.446 in [3]; 0.72 in [5]; 0.228 in [6]; 0.536 in assay [7]. Besides, the composite z-score in assay [8] worked out at 1.11; in assay [9], 0.425; in [10] it was 0.344; in assay [11], 0.55; in [13], 0.782; in assay [14] it was 0.183. In addition, the composite z-score was -0.505 in assay [15]; -0.0758 in assay [16]; -0.237 in [17]; -0.242 in assay [18]; 0.79 in [19]; 0.137 in [20]. The z-score in [4] was 0.0189 (inactive); in assay [12], -0.765.
Regarding `C=CCNC(=O)[C@@H]1[C@H]2C(=O)O[C@H](c3ccccc3)[C@H](c3ccccc3)N2[C@H](c2ccc(OCCO)cc2)[C@@]12C(=O)Nc1ccc(C#CCC(C(=O)OC)C(=O)OC)cc12`, the composite z-score in [1] was 1.7; in assay [2], 0.264; in assay [3], 0.171; in assay [5], 1.23; in [6] it was 1.27; in assay [7], -0.122. In addition, the composite z-score in assay [8] was 0.753; in [9] it was 0.335; in assay [10], 0.614; in [11], 0.637; in assay [13] it was 0.608; in [14] it was 0.263. For the same compound, the composite z-score in assay [15] was -0.224; in assay [16], 0.105; in assay [17], 0.147; in assay [18] it was 0.914; in assay [19] it was 1.19; in assay [20] it was 1.8. In addition, the figures for the z-score in [4] and in [12] were -0.646 (inactive) and -2.18, respectively.
As for `[N-]=[N+]=NCc1ccccc1[C@@H]1OC(c2ccc(OCCCO)cc2)=N[C@]1(Cc1ccccc1)C(N)=O`, the composite z-score in assay [1] was 1.01; in [2], 0.758; in assay [3] it was 0.864; in assay [5], 1.42; in assay [6], 1.3; in [7], -0.592. Also, the composite z-score in assay [8] was 0.881; in assay [9] it was -0.117; in assay [10] it was 0.857; in [11], 1.45; in assay [13], -0.33; in assay [14], 2.2. In addition, the composite z-score was 1.02 in assay [15]; -0.0286 in assay [16]; 0.365 in assay [17]; 1.14 in assay [18]; -0.402 in [19]; 2.14 in assay [20]. Moreover, the z-score in [4] is -1.16 (inactive); in assay [12], -1.3.
Take `O=C(N1CCCCC1)[C@]1(Cc2ccccc2)N=C(c2ccc(OCCCO)cc2)O[C@@H]1c1ccccc1`: the composite z-score was 1.05 in assay [1]; 0.887 in [2]; 1.08 in [3]; 0.956 in assay [5]; 0.669 in assay [6]; -0.394 in assay [7]. In addition, the composite z-score in assay [8] was 0.512; in assay [9], -0.474; in assay [10], 0.99; in assay [11], 1.42; in assay [13] it was 0.0931; in assay [14] it was 1.48. The composite z-score was found to be 0.516 in assay [15]; 0.0744 in [16]; 0.446 in assay [17]; 0.85 in [18]; 0.252 in [19]; 0.977 in assay [20]. Besides, the results for the z-score in assay [4] and in assay [12] were -0.555 (inactive) and -3.4, respectively.
For the compound `CC(C)C(O)C1C=CC2C(=O)N(c3ccccc3)C(=O)C2N1Nc1ccc([N+](=O)[O-])cc1` (stereo not given), the composite z-score in assay [1] was 0.0242; in assay [2] it was 0.814; in [3], 0.761; in assay [5] it was 0.635; in [6], 0.368; in [7] it was -0.0978. Moreover, the composite z-score in [8] was 0.29; in [9] it was -0.467; in assay [10], 0.85; in assay [11] it was 1.2; in assay [13], -0.217; in assay [14], 0.594. In addition, the composite z-score turned out to be 0.308 in assay [15]; 0.261 in assay [16]; 0.0358 in assay [17]; 0.202 in [18]; 1.34 in [19]; 0.801 in [20]. Also, the values for the z-score in assay [4] and in [12] were 0.735 (inactive) and 0.285, respectively.
